# Screening data: PubChem BioAssay, Sanford-Burnham Center for Chemical Genomics
# TWEAK-Fn14 inh: TWEAK-Fn14 signaling inhibition; TWEAK-stimulated Fn14 reporter cells, luciferase luminescence, 8 h; inhibition, % at 10 µM; hit rate 2% among 360,000; in the data active = inhibition above about 50%
# TROY signal inh: inhibitors of TROY-dependent NF-kB signaling. Q293 LMP1-TROYcd NF-kB luciferase reporter, 4 h. AID 1347056. hit rate 0.98% among 360,000. inhibition, % at 10 µM;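 active = compounds whose plate-normalised and pattern-corrected inhibition of the luciferase reporter signal at the single screening dose is 50% or more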
# KKLEB cytotox: counter-screen for CF NF-kB inhibitors: cytotoxicity; KKLEB CF airway cells viability, ATPlite luminescence, overnight; hits give low values; cells stimulated with P. aeruginosa culture filtrate; hit rate 0.36% among 360,000; activity change (cytotoxicity), % at 5 µM;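 active = corrected activity change at or below -50% at 5 µM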
# Peg3 prom inh: Peg3 promoter activity inhibition. HeLa PEG-Prom luciferase reporter, luminescence, overnight. inhibition, % at 20 µM. hit rate 1.7% among 360,000. AID 588405;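 active = inhibition of at least 50% at 20 µM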
# HIF-2a block: blocks HIF-2a reporter activity. 786-0 RCC cells HIF-2a reporter, luciferase luminescence, overnight. inhibition, % at 18.8 µM. hit rate 0.72% among 360,000;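 active = inhibition of the luminescence signal of 40% or more relative to plate controls, in a single-dose primary screen at 18.75 µM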
# CF NFkB block: blocks PAF-induced NF-kB reporter in cystic fibrosis cells; AID 588850; KKLEB NF-kB-GFP reporter, GFP fluorescence overnight; hit rate 0.86% among 360,000; inhibition, % at 5 µM;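 active = at least 50% inhibition at 5 µM, scaled per plate between neutral and stimulator controls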;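 note: PAF is a Pseudomonas aeruginosa culture filtrate used as stimulus; plate controls were PAF-stimulated DMSO wells for no effect and unstimulated DMSO wells for full effect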
# * hit, by the source's call; x = no result given. This is a sample that favours compounds with a hit; in the whole collection about 4% have one here.
SMILES,TWEAK-Fn14 inh,TROY signal inh,KKLEB cytotox,Peg3 prom inh,HIF-2a block,CF NFkB block
CC1CCCCC1NC(=O)CNC(=O)c1ccco1 (configuration not stated),-8,11,3,5,11,4
Cc1nc2sc(-c3ccccc3)cc2c(=O)n1-n1cccc1,-17,-2,2,-293,-261,-3
O=C(Cc1cccs1)NCCSc1c(-c2ccc(Cl)cc2)[nH]c2ccccc12,81*,51*,-30,42,-20,25
CCCC(=O)NC(c1cccs1)c1cc([N+](=O)[O-])c2cccnc2c1O (configuration not stated),11,0,-4,54*,14,24
CC(C)(C)NC(=O)CN(C(=O)CCC(=O)Nc1nccs1)c1ccc2c(c1)OCCO2,12,2,12,13,9,-20
Cc1[nH]c(C)c2c(=O)n(Cc3ccc(Cl)cc3)ncc12,-70,-8,-4,8,17,-2
CN1N=C2c3ccccc3CCC2C1c1ccc(Cl)cc1 (configuration not stated),54*,40,-13,-199,-156,13
COc1ccc(C2CC(c3ccccc3)=NN2C(=O)COC(=O)c2cnc(Cl)c(Cl)c2)cc1 (configuration not stated),-71,-45,-7,99*,2,13
Cc1nccc(-c2ccc(-n3cnc4ccccc43)cc2)n1,13,-9,-8,-89,-75,46
Cc1ccc(-n2c(-c3ccc(Br)cc3)c[n+]3c2CCc2ccc4cccnc4c2-3)cc1,-59,44,-52*,64*,10,20
CCC(=O)c1ccc(OCC(=O)OCC(=O)N2CCCc3ccccc32)cc1,-2,1,14,4,7,-7
Cc1cc(C)cc(NC(=O)COC(=O)Cc2ccccc2F)c1,75*,-6,0,6,8,17
O=C(/C=C/c1ccc(N2CCCCC2)c([N+](=O)[O-])c1)c1ccc(S(=O)(=O)N2CCCC2)cc1,15,13,-18,55*,21,17
CSc1nc2c(cnn2-c2ccc(C)c(C)c2)c(=O)[nH]1,-30,0,-5,59*,6,5
COc1ccc(N=c2oc3ccc(OC)cc3cc2-c2nc3ccccc3[nH]2)cc1,49,12,-24,-86,-192,-11
CCN(CC(=O)NC(=O)NC1CCCC1)Cc1ccccc1,-8,2,2,4,-7,1
CC(C)c1ccc2oc(-c3ccc(N)cc3)nc2c1,81*,38,-44,-103,-37,-17
COCCCn1c(C(=O)Nc2ccc3c(c2)OCO3)cc2c(=O)n3cccc(C)c3nc21,-64,-14,-17,60*,-14,28
COCCNC(=O)/C(C#N)=C/c1cccc(/C=C(\C#N)C(=O)NCCOC)c1,65*,28,2,20,40,21
Cc1ccc(NC(=O)CNC(=O)c2ccc3c(c2)OCO3)nc1,3,-18,-6,-11,-7,8
N=c1c2c(-c3ccccc3)c(-c3ccccc3)n(Cc3ccco3)c2ncn1Cc1ccco1,3,x,-14,105*,30,29
Cc1ccc(S(=O)(=O)N2C(c3ccc(Cl)c(Cl)c3)CC=C(C(=O)O)C2c2ccc(Cl)cc2)cc1 (configuration not stated),x,x,x,x,-21,x
O=C(CSc1nnc(SCc2cccc3ccccc23)s1)N/N=C/c1c[nH]c2ccccc12,56*,-15,-4,-43,-106,12
CN(CCCC(=O)N1CCCC(C(N)=O)C1)S(=O)(=O)c1ccc(F)cc1 (configuration not stated),68*,-7,-1,-2,9,-12
CCN(CC(=O)Nc1c(F)cccc1F)C(=O)c1cc(-c2cccs2)nn1-c1ccccc1,20,25,-7,58*,5,13
SMILES,TWEAK-Fn14 inh,TROY signal inh,KKLEB cytotox,Peg3 prom inh,HIF-2a block,CF NFkB block
COc1ccc2[nH]c3c(=O)n(N)c(=O)[nH]c3c2c1,2,-30,4,14,10,-6
CCOC(=O)c1ccc(NS(=O)(=O)c2cc3c4c(c2)CCN4C(=O)CC3)cc1,3,-6,0,5,11,-7
CCCCn1nnc(NC(=O)c2sc3cc(Cl)ccc3c2Cl)n1,-6,-2,1,-30,-29,-12
CC(C)OC(=O)C(C(=O)C(F)(F)F)c1cc(NS(=O)(=O)c2ccc3ccccc3c2)c2ccccc2c1O (configuration not stated),62*,68*,-34,35,4,37
Cc1cc2oc(=O)cc(CNc3ccccc3F)c2cc1O,-21,0,-19,49,22,3
CS(=O)(=O)c1ccccc1-c1nnc(NC(=O)c2ccc(S(=O)(=O)N3CCCC3)cc2)o1,4,70*,2,12,18,4
O=C(CSc1nccc(=O)[nH]1)Nc1cccc2ccccc12,50*,-12,7,2,9,-4
COc1ccccc1CC(=O)N1CCN(C(=O)c2ccco2)CC1,7,15,15,-3,15,16
CN(C(=O)COC(=O)c1ccc(S(=O)(=O)N2CCCCCC2)cc1)c1ccccc1,-3,-11,-1,2,5,-11
Cc1ccc(-c2nnc(SCC(=O)N/N=C/c3ccc(C)s3)n2-c2ccccc2)cc1,23,-30,1,65*,13,14
Cc1ccccc1Nc1nc(N)nc(CSc2nc3ccccc3c(=O)n2C)n1,66*,44,-12,29,20,9
O=C(C1CCCCC1)N1CCN=C1SCc1cccc([N+](=O)[O-])c1,54*,26,-7,13,24,26
Cc1ccc(/C=N/Nc2nc(C(C)(C)C)cs2)o1,-22,9,-6,-206,-294,8
CCc1cccc(C)c1NC(=O)CN1C(=O)NC(CCc2ccccc2)C1=O (configuration not stated),-3,-4,9,13,10,21
CCN(CC(=O)NCc1ccc(Cl)cc1)C(=O)CN1C(=O)NC(C)(c2ccccc2)C1=O (configuration not stated),-4,-25,10,8,4,11
Cc1ccc(SC(CC(=O)c2ccc(F)cc2)C(=O)O)cc1 (configuration not stated),-7,1,1,12,9,-22
COc1cc(/C=C2\SC(=O)NC2=O)ccc1Oc1ccc([N+](=O)[O-])cc1[N+](=O)[O-],63*,33,3,12,3,2
O=C(CN1C(=O)S/C(=C/c2cccnc2)C1=O)N1CCOCC1,-28,-83,-6,15,13,5
